# Screening data: PubChem BioAssay, National Center for Advancing Translational Sciences (NCATS)
# VACV Venus inh: vaccinia inhibition (Venus reporter) | Vaccinia virus Venus reporter expression, fluorescence | Potency, µM (highest dose often 36.5 µM), without a hit: at the top dose activity change, negative = inhibition, hits mostly inhibitors | 330,000 tested, 0.46% active | AID 720580; calls by dose curve; tested in A549 cells; further: potency means the concentration at half of the fitted maximal effect; nearly all actives have a fitted effect of over 30% in size
# VACV mCherry inh: inhibitors of vaccinia virus infection (mCherry reporter signal); Vaccinia virus mCherry reporter infection, fluorescence; Potency, µM (top dose mostly 36.5 µM), for the others: at the highest dose activity change, negative = inhibition, most hits filed as inhibitors; 310,000 tested, 0.63% active; AID 720579; calls by dose curve; tested in A549 cells; further: potency means the concentration at half of the fitted maximal effect; nearly all actives have a fitted effect of over 35% in size
# FMDV inh: blocks foot and mouth disease virus | FMDV antiviral cell-based qHTS | Potency, µM (doses to about 57.9 µM), for inactives: top-dose activity change, negative = inhibition, hits mostly inhibitors | 410,000 tested, 1.2% active | AID 1159524; calls by dose curve; tested in HEK293T cells; further: read-out not given here; potency means the concentration at half of the fitted maximal effect; nearly all actives have a fitted effect of over 45% in size
# HCV inh: inhibitors of hepatitis C virus infection; Potency, µM (top dose mostly 41.8 µM), for the others: at the highest dose activity change, negative = inhibition, most hits filed as inhibitors; Huh7.5.1 HCVcc-Cre infection, luciferase reporter, 44 h; 340,000 tested, 3.4% active; further: potency means the concentration at half of the fitted maximal effect
#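 Compounds are dispensed onto cells plated 4 h earlier at 1,000 per well, with HCVcc-Cre virus (about 0.5 moi) added next. Following 44 h of culture, luminescent signal is measured for 15 sec after 15 min with substrate at room temperature.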
# Giardia FBPA inh: inhibitors of Giardia lamblia fructose-1,6-bisphosphate aldolase; purified Giardia FBPA; 290,000 tested, 0.71% active; A8B2U2; Potency, µM (top dose mostly 59.6 µM), for the others: at the top dose activity, negative = inhibition, actives largely listed as inhibitors; further: potency means the concentration at half of the fitted maximal effect; nearly all actives have a fitted effect of over 55% in size
# Target sequence (A8B2U2 whole entry, looked up): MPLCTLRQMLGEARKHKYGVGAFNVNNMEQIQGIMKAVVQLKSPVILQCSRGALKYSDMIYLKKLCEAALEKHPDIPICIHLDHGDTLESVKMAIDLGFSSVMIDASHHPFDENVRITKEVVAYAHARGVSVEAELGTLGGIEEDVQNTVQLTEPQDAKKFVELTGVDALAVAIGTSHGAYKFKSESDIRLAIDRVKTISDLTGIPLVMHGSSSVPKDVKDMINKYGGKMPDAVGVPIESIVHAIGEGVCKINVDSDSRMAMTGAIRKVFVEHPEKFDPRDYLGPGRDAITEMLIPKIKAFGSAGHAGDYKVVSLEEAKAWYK
#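 40 nM FBPA preincubated 10 min at RT with compound (up to 57.5 uM final), then substrate plus GAPDH/TPI/NAD/arsenate coupling and diaphorase/resazurin added. Fluorescence read after 20 min at RT, 525/598 nm.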
# HCMV antiviral: blocks human cytomegalovirus replication; 410,000 tested, 4.5% active; activity change, negative = inhibition, % at 57.5 µM; HFF cells, HCMV-luciferase reporter, 72 h; active compounds read low; in the data active means activity change below about -60%; inconclusive means no clear call, values can overlap the other calls; inactive means above about -39%
#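 Inhibition of viral replication was scored as loss of reporter luminescence in HFFs infected with HCMV-luciferase (MOI 1 PFU/cell) for 72 h; compounds tested at 2 doses, normalized to buffer and Salinomycin controls.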
# * hit, by the source's call; i = inactive; ? = inconclusive; . = not tested or not shown; [ ] = another dose, or the depositor's remark. An excerpt weighted towards active compounds, which were near 7.5% of everything screened. Unless noted, the call rests on the fitted dose curve; in most records, active means well fitted curve in the direction sought with a large enough effect; inconclusive means small, poorly fitted or top-dose-only effect, or another doubt; inactive means no such curve, though single readings can be large; an effect the other way counts as inactive or inconclusive. On the % scale 0 is the no-effect control and ±100 the full control effect.
SMILES,VACV Venus inh,VACV mCherry inh,FMDV inh,HCV inh,Giardia FBPA inh,HCMV antiviral
CCCOc1ccc(C(=O)NNC(=S)NC(=O)c2ccco2)cc1,?,11µM*,?,-25%,?,-31
Nc1nonc1-n1nnc(C(=O)N/N=C/c2ccc(Cl)cc2Cl)c1CN1CCCC1,-16%,i,-13%,14%,-9%,1
O=C(Nc1nc2ccccc2[nH]1)c1ccc(S(=O)(=O)N2CCOCC2)cc1,.,.,14%,28%,-14%,2
Cc1c(O)ccc2c(CN3CCN(C/C=C/c4ccccc4)CC3)cc(=O)oc12,-28%,-7%,?,11µM*,-7%,-60*
O=C(Cn1c(=O)n(Cc2nc(-c3ccccc3)no2)c(=O)c2ccccc21)Nc1cccc(Cl)c1,-9%,-24%,?,.,.,-3
Cc1ccc(C2c3[nH]c4ccccc4c3CCN2C(=O)c2ccc(N(C)C)cc2)cc1 (stereo not given),-10%,-18%,-17%,.,.,64
CCOC(=O)N1CCc2c(sc3c2c(=O)n(CCc2ccccc2)c(=O)n3Cc2ccc(C)cc2C)C1,-13%,-18%,-22%,.,.,?
Cc1ccc(C2c3[nH]c4ccccc4c3CCN2C(=O)c2ccccc2Br)cc1 (stereo not given),-12%,-13%,-17%,.,.,-78*
Cc1cccn2c(=O)c(/C=C(\C#N)C(=O)NC3CCS(=O)(=O)C3)c(Oc3ccccc3Cl)nc12 (stereo not given),-15%,-24%,20µM*,-15%,-10%,59
CCOc1c(OC(C)=O)ccc(/C=C/c2ccc3cccc(OC)c3n2)c1[N+](=O)[O-],?,?,12%,10µM*,0%,12
CC(C)(C)C(=O)NC(=S)NNC(=O)c1ccc(-c2ccccc2)cc1,.,.,-14%,6.3µM*,16%,.
Cc1ccc(CCNc2nc3c(S(=O)(=O)c4ccccc4)nnn3c3ccsc23)cc1,-21%,-20%,-7%,.,.,-8
COc1cccc(C2CC(c3cccs3)=NN2C(=O)c2ccco2)c1O (stereo not given),4%,-9%,-17%,14µM*,-6%,-38
CN1CCN(Cc2cc(=O)oc3cc4c(cc23)CCC4)CC1,.,.,11%,?,-2%,2
CCCCOc1ccc(CSCCN)cc1Cl,.,.,43%,?,-5%,-3
Cc1cc(=O)oc2cc(O)cc(O)c12,27%,-27%,-18%,-23%,.,3
COC(=O)[C@]12CCCCC=C1N(Cc1ccco1)C(=O)[C@H](CC(=O)N1CCCCC1)C2,4%,25%,-25%,.,.,19
CCCn1c(=O)c(C(=O)NCc2ccc(OC)c(OC)c2)c(O)c2ccccc21,2%,.,?,14µM*,-16%,58
CCN(CC)Cc1cc(Nc2ccnc3cc(Cl)ccc23)ccc1O,-11%,-11%,-17%,7.9µM*,-7%,-28
COc1ccc(-c2nc(NC(=O)c3n[nH]c(=O)c4ccccc34)sc2C)cc1,0%,-3%,-9%,?,-2%,-60*
COc1ccc(OCC(=O)Nc2ccc(N3CCOCC3)c(Cl)c2)cc1,0%,-5%,?,10µM*,-7%,-18
Nc1c(N(CCC2=CCCCC2)C(=O)COc2ccc(F)cc2)c(=O)[nH]c(=O)n1Cc1ccccc1,.,.,-22%,13µM*,.,.
O=C(CSc1nc2nn(-c3ccccc3)c(=O)c-2c2n1CCCCC2)NCCCc1ccccc1,-2%,-9%,3%,?,2%,-5
COc1cc2c(C(=O)O)c(C)n(C)c2cc1Br,-13%,i,-4%,5%,-2%,?
CC[C@H]1CC2CN3CCc4c([nH]c5cc(OC)ccc45)[C@](C(=O)OC)(C2)[C@H]13,7%,-8%,-21%,35µM*,.,.
SMILES,VACV Venus inh,VACV mCherry inh,FMDV inh,HCV inh,Giardia FBPA inh,HCMV antiviral
O=S(=O)(c1ccc2ncccc2c1)N1CCN(c2nc(-c3cccs3)nc3ccccc23)CC1,-18%,-1%,.,.,.,.
CN(C)c1ccc(CNc2ccc3c(c2)ncn3C)cc1,.,.,-2%,?,-17%,-102*
COc1cccc(Nc2ccc3cc(S(=O)(=O)N4CCC(C)CC4)ccc3n2)c1,?,?,-15%,.,.,-87*
c1ccc(CCNCCCOc2cccc3ccccc23)cc1,?,-19%,-8%,?,-16%,7
O=C(NCCN1C(=O)S/C(=C\c2ccc(OC(F)F)cc2)C1=O)C1=COCCO1,?,-20%,-14%,11µM*,.,.
CC1(C)C[C@@]2(C)CCC3=CC(=O)C=C[C@@]32O1,.,.,.,.,.,-26
O=C(Cn1ncc(Cl)c(Cl)c1=O)NC1CCS(=O)(=O)C1 (stereo not given),.,.,-14%,-26%,-2%,-63*
COc1cccc(/C=C2\SC(=S)N(CCC(=O)NCCc3ccc(O)cc3)C2=O)c1,?,11µM*,0%,?,-8%,-100*
CCOC(=O)c1sc(NC(=S)NC(=O)c2ccccc2)nc1C,.,.,62%,10%,?,141
Cc1ccccc1C(=O)N1CCN(c2ccc(NC(=O)c3ccc([N+](=O)[O-])o3)cc2)CC1,-21%,-9%,?,?,8%,-98*
O=C(c1ccco1)N1N=C(c2cccs2)CC1c1ccccc1O (stereo not given),-18%,-15%,?,-1%,-13%,-68*
Cc1ccc2c(CN3CCCCC3)cc(=O)oc2c1,-4%,7%,21%,2%,-4%,-77*
COc1cccc(C(=O)Nc2ccc3nc(N4CCN(c5ncccn5)CC4)cc(C)c3c2)c1OC,.,.,.,?,-5%,.
COc1ccc(C2=NCC(=S)Nc3ccc(Cl)cc32)cc1Cl,-23%,-17%,?,-13%,0%,-63*
CN(C)c1ccc(/C=C/c2cc[n+](C)c3ccccc23)cc1,i,i,8.9µM*,11µM*,?,-99*
CC1CN(CC(=O)c2ccccc2Cl)CC(C)O1 (stereo not given),-5%,i,6%,8%,-6%,-61*
CCN(CCO)CCCC(C)Nc1ccnc2cc(Cl)ccc12 (stereo not given),-2%,-8%,-14%,.,5%,.
COc1cccc(/C=C2\SC(=S)N(CCC(=O)NC3C=CS(=O)(=O)C3)C2=O)c1 (stereo not given),16%[7.34 µM],i[7.34 µM],7%,?,21%,-34
CCOc1ccccc1NC(=O)c1nnn(CC(=O)Nc2cc(C)cc(C)c2)c1N,-5%,-21%,-12%,-3%,.,-32
